PubChem BioAssay (NCATS)
Where “and” joins values, the source holds several entries; their conditions need not be identical. Equal values may be shown once. Inconclusive results are not listed. Calls of active or inactive are those of the source. Calls follow the shape of the dose curve; as a rule, active = well fitted inhibition curve with a large enough effect; inconclusive = small, poorly fitted or top-dose-only effect; inactive = flat fitted curve, though single readings scatter.

What follows are compounds tested on CRL-7250 (assay: Cytotoxic Profiling of Annotated Libraries Using Quantitative High-Throughput Screening (AID 1296008; also: nearly all actives have a fitted effect of over 60% in size)). Conditions: Five cell lines viability, CellTiter-Glo ATP luminescence, 48-72 h; max response: hits give low values.
How it was run: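 Compounds were pin-transferred onto cells and incubated 48 or 72 hr at 37 degree Celsius, 95% humidity. CellTiter-Glo was added, plates sat 10 min at room temperature, then ATP-coupled luminescence was imaged as the viability read-out.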
% is scaled to controls: 0 for no effect and ±100 for the full control effect; potency is read from the fitted curve at half-maximal effect.

Row | SMILES | Potency | max response | outcome
1 | NC(=O)Nc1cc(-c2cccc(F)c2)sc1C(=O)N[C@H]1CCCNC1 | 4.69 µM (active) and 2.06 µM (active) |  | 
2 | COc1cc(C(=O)N2CCC(N3CCN(C)CC3)CC2)ccc1Nc1ncc2c(n1)N(C)c1ccccc1C(=O)N2C | 3.66 µM (active) |  | 
3 | C=CCn1c(=O)c2cnc(Nc3ccc(N4CCN(C)CC4)cc3)nc2n1-c1cccc(C(C)(C)O)n1 |  | -7.63% (inactive) | 
4 | CCn1nnc2c(N3CCOCC3)nc(-c3ccc(NC(=O)Nc4ccc(C(=O)N5CCN(C)CC5)cc4)cc3)nc21 | 0.0651 µM (active) |  | 
5 | CC1(C)CC(=O)c2c(C(F)(F)F)nn(-c3ccc(C(N)=O)c(NC4CCC(OC(=O)CN)CC4)c3)c2C1 (centres undefined) | 469 nM (active) and 231 nM (active) |  | 
6 | COc1cc(=C2C=c3ccccc3=N2)[nH]c1=Cc1[nH]c(C)cc1C | 11.8 µM (active) |  | 
7 | CNC(=O)c1cc(Oc2ccc(NC(=O)Nc3cc(C(C)(C)C)nn3-c3ccc4ncccc4c3)c(F)c2)ccn1 | 13.2 µM (active) and 18.4 µM (active) |  | 
8 | COc1ccc2c(c1)CC[C@@H](CN(C)CC(=O)O)[C@H]2c1ccccc1 |  | -2.88% (inactive) | 
9 | Clc1cccc(-c2nnnn2Cc2cccnc2)c1Cl |  | -2.93% (inactive) | 
10 | NC1(Cc2ccc(Cl)cc2)CCN(c2ncnc3[nH]ccc23)CC1 | 13.2 µM (active) |  | 
11 | CCS(=O)(=O)c1cccc(-c2cc(C(=O)NC3CCN(C)CC3)c(C)c3[nH]c4ncc(C)cc4c23)c1 | 1.28 µM (active) |  | 
12 | C1=CCOCc2cc(ccc2OCCN2CCCC2)Nc2nccc(n2)-c2cccc(c2)OCC1 | 8.33 µM (active) |  | 
13 | CC(C)c1cc(-c2n[nH]c(=O)n2-c2ccc3c(ccn3C)c2)c(O)cc1O | 148 nM (active) and 103 nM (active) |  | 
14 | CC1(C)CCC(c2ccc(Cl)cc2)=C(CN2CCN(c3ccc(C(=O)NS(=O)(=O)c4ccc(N[C@H](CCN5CCOCC5)CSc5ccccc5)c(S(=O)(=O)C(F)(F)F)c4)cc3)CC2)C1 |  | 3.93% (inactive) | 
15 | CCc1cc2c(cc1N1CCC(N3CCOCC3)CC1)C(C)(C)c1[nH]c3cc(C#N)ccc3c1C2=O |  | -36.8% (inactive) and 0.704% (inactive) | 
16 | COc1ccc(C=Cc2cc(OC)c(OC)c(OC)c2)cc1O |  | -82.4% (inactive) | 
17 | OCCCNc1cc(-c2ccnc(Nc3cccc(Cl)c3)n2)ccn1 | 46.9 nM (active) and 146 nM (active) |  | 

Row | SMILES | Potency | max response | outcome
18 | C=C1C(=CC=C2CCC[C@]3(C)[C@@H]([C@H](C)C=C[C@H](C)C(C)C)CC[C@@H]23)C[C@@H](O)C[C@@H]1O |  | -0.207% (inactive) | 
19 | CCc1c2c(nc3ccc(O)cc13)-c1cc3c(c(=O)n1C2)COC(=O)[C@]3(O)CC | 651 nM (active) and 2.64 µM (active) |  | 
20 | Cc1[nH]c2ccccc2c1CCNCc1ccc(C=CC(=O)NO)cc1 | 1.05 µM (active) |  | 
21 | CN[C@H]1CCc2cc(OC)c(OC)c(OC)c2-c2ccc(OC)c(=O)cc21 | 0.0148 µM (active) |  | 
22 | O=C(c1ccc(Nc2nccc(-c3cc4ccccc4s3)n2)cc1)N1CCC(N2CCCC2)CC1 | 14.8 µM (active) |  | 
23 | CC(C)c1cnn2c(NCc3ccccc3)cc(N[C@@H](CO)[C@H](O)CO)nc12 | 0.296 µM (active) |  | 
24 | CC[C@H](CO)Nc1nc(NCc2ccccc2)c2ncn(C(C)C)c2n1 | 26.4 µM (active) |  | 
25 | Nc1nccc(Oc2ccc(NC(=O)c3c[nH]cc(-c4ccc(F)cc4)c3=O)cc2F)c1Cl | 18.7 µM (active) |  | 
26 | CC1(C)OC2=C(C(=O)c3ccccc3C2=O)[C@H](NCc2ccccc2)[C@H]1O | 16.6 µM (active) |  | 
27 | Cc1cn2c(-c3cn[nH]c3)cnc2c(Nc2ccc(C(=O)N3CCNCC3)cc2F)n1 | 6.51 µM (active) |  | 
28 | C[C@@H]1CN(CC(=O)Nc2ccc3c(c2)Cc2cccc(-c4cc(=O)cc(N5CCOCC5)o4)c2S3)C[C@H](C)O1 |  | -2.3% (inactive) | 
29 | CN(C)c1nc(Cc2ccc(NC(=O)c3ccc4ccccc4c3)cc2)nc(Cl)c1CC(=O)O |  | 0.957% (inactive) and -5.82% (inactive) | 
30 | COc1cc2c(Oc3ccc(-c4cnc(Nc5ccc(F)cc5)n(C)c4=O)cc3F)ccnc2cc1OCCCN1CCOCC1 | 13.2 µM (active) |  | 
31 | C=CC(=O)Nc1cccc(Oc2nc(Nc3ccc(N4CCN(C)CC4)cc3OC)ncc2Cl)c1 |  | -21.1% (inactive) | 
32 | O=C(O)[C@H](Cc1c[nH]c2ccccc12)N1C(=O)c2ccccc2C1=O |  |  | inactive
33 | CC1=C(CO)C(=O)O[C@@H]([C@@H](C)[C@H]2CC[C@H]3[C@@H]4C[C@H]5O[C@]56[C@@H](O)C=CC(=O)[C@]6(C)[C@@H]4CC[C@]23C)C1 | 1.48 µM (active) |  | 
34 | CC(C)c1ccc(Cn2ccc3c4c(N)nc(NC5CC5)nc4ccc32)cc1 | 3.32 µM (active) |  | 
